{"source": "PubChem BioAssay (NCI)", "note": "This is part of a sample that, as a whole, favours compounds with a hit. Of some 83,000 tested, about 20% had one in any assay.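 The test compound was applied at a single concentration to cells in 96-well plates for 48 hours, and percent growth was recorded.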 Values without a mark were called inactive. Calls of active or inactive are those of the source."}
{"system": "OVCAR-3 ovarian", "assay": "NCI-60 one-dose screen, 48 h (100 = growth as untreated, 0 = no growth, -100 = all killed)", "settings": "10 µM", "description": "Growth inhibition of the OVCAR-3 human tumor cell line is measured as a screen for anti-cancer activity. Cells are grown in 96 well plates and exposed to the test compound for 48 hours. Compounds are tested at a single concentration, which is 10^-5 M for most compounds. The reported endpoint is percent growth (GI% or GIPRCNT), where numbers from 0 - 100% represent growth inhibition, and numbers from -100% - 0 represent cell death. For example, a value of 40 represents 60% growth inhibition. A value of 0 means no net growth occurred over the course of the experiment. A value of -40 indicates 40% of cells at the beginning of the experiment died by the end of the experiment. A value of -100 means all cells are dead at the end of the experiment.\nNCI-60 Human Tumor Cell Lines Screen was performed using the standard one-dose NCI protocol, which is described in more detail at https://dtp.cancer.gov/discovery_development/nci-60/default.htm.\nCompounds with GIPRCNT values below 10 were considered active. Activity score was based on GIPRCNT using the following formula: […]\nScore is 0 for GIPRCNT values of 100 or above, 50 for GIPRCNT values of 0, and 100 for GIPRCNT values of -100."}
{"smiles": "CN1CCc2c(sc3ncnc(N/N=C/c4cn(-c5ccccc5)nc4-c4ccc(Br)cc4)c23)C1", "growth": "4.8% (active)"}
{"smiles": "COc1ccccc1[C@H]1C(C(=O)c2ccc(O)cc2)C2(N[C@@H]1c1ccccc1)C(=O)Nc1ccc(Br)cc12", "note": "(stereo not given in full)", "growth": "-29.1% (active)"}
{"smiles": "COc1ccc(OC)c(-c2cc(-c3c[nH]c4ccccc34)nc(N)c2C#N)c1", "growth": "-23.5% (active)"}
{"smiles": "N#Cc1c(NC(=O)c2ccc(C(O)(C(F)(F)F)C(F)(F)F)cc2)sc2c1CCC(=O)C2", "growth": "-53.1% (active)"}
{"smiles": "O=c1c2ccccc2nc(COc2ccccc2)n1/N=C/c1ccc(N2CCCC2)cc1", "growth": "105%"}
{"smiles": "COc1ccc(C(C)=C(c2ccc(OCCCN(C)C)cc2)c2ccc(OCCCN(C)C)cc2)cc1", "growth": "-81.3% (active)"}
{"smiles": "O=C(NC(=S)N1CCN(c2ncnc3c2cnn3-c2ccccc2)CC1)c1ccc(Cl)cc1", "growth": "48.1%"}
{"smiles": "OCCCNc1oc(-c2ccccc2)nc1[P+](c1ccccc1)(c1ccccc1)c1ccccc1", "growth": "-8.66% (active)"}
{"smiles": "O=C(c1ccc(-n2c(=O)[nH]c3ccccc3c2=O)cc1)N1CCOCC1", "growth": "108%"}
{"smiles": "Cc1ccn2c(C(=O)c3ccccc3)cc(-c3cc(-c4ccc(N(C)C)cc4)c(C#N)c(N)n3)c2c1", "growth": "58.2%"}
{"smiles": "O=C(CN1CCN(c2ncnc3c2cnn3-c2ccccc2)CC1)Nc1nncs1", "growth": "-55.6% (active)"}
{"smiles": "Brc1ccc(/C=N/Nc2ncnc3sc4c(c23)CCN(Cc2ccccc2)C4)cc1", "growth": "33%"}
{"smiles": "CN1CCN(c2ccc(C(=O)/C=C/c3cc(Br)ccc3F)cc2)CC1", "growth": "33.8%"}
{"smiles": "CCN1CCN(c2ccc(NC(=O)Nc3ccc(-c4cc(C(=O)NC(C)C)c5ncccc5n4)cc3)cc2C(F)(F)F)CC1", "growth": "-60.1% (active)"}
{"smiles": "Cc1nn(-c2ccccc2)c2ncn(CC(=O)N/N=C/c3c[nH]c4ccccc34)c(=O)c12", "growth": "84.3%"}
{"smiles": "COC1=C[C@@]23CCC(=O)N2CCc2cc4c(cc2[C@H]3[C@H]1OC(=O)C(C)(C)O)OCO4", "growth": "106%"}
{"smiles": "O=C1CCC(N2Cc3cc(CC(=O)Nc4ccc(N5CCCCC5)cc4)ccc3C2=O)C(=O)N1", "note": "(stereo not given)", "growth": "53.9%"}
{"smiles": "CCCCCCCCCCCCCCCCCCCC(=O)NCCc1c[nH]c2ccc(O)cc12", "growth": "87.4%"}
{"smiles": "Brc1ccc(/C=C/c2n(Cc3ccc4ccccc4c3)c3ccccc3[n+]2Cc2ccc3ccccc3c2)cc1", "growth": "-89.5% (active)"}
{"smiles": "CC(C)Sc1nc(NC2CC2)c(C#N)c(-c2ccccc2)n1", "growth": "86.5%"}
{"smiles": "C/C(=C\\CSc1ccccc1C(=O)O)CCCC(C)CCCC(C)CCCC(C)C", "note": "(stereo not given)", "growth": "74.4%"}
{"smiles": "COc1cc(/C=C/C(=O)c2ccc(S(=O)(=O)NCCNc3nc(Nc4ccc(F)cc4)nc(N(C)C)n3)cc2)cc(OC)c1OC", "growth": "-88.1% (active)"}
{"smiles": "COc1ccc(-c2nc(S(=O)(=O)c3ccccc3)c(S(C)(=O)=O)o2)cc1", "growth": "-81.8% (active)"}
{"smiles": "CCCn1c(=O)c2[nH]c(-c3ccc(OCc4nc5ccc(C)cc5[nH]4)cc3)nc2n(CCC)c1=O", "growth": "18.2%"}
{"smiles": "N#Cc1c(NC(=O)c2ccc(C(F)(F)F)c(Cl)c2)sc2c1CCC(=O)C2", "growth": "-57% (active)"}
{"smiles": "CC1(C)CC[C@]2(C(=O)N3CCOCC3)CC[C@]3(C)C(=CC[C@@H]4[C@@]5(C)CC[C@H](NCO)C(C)(C)[C@@H]5CC[C@]43C)[C@H]2C1", "growth": "-82.7% (active)"}
{"smiles": "O=C(NO)c1ccc(Cn2ccc3c(NCc4ccccc4)ncnc32)cc1", "growth": "8.99% (active)"}
{"smiles": "O=C(NCCCCCCCCCC[P+](c1ccccc1)(c1ccccc1)c1ccccc1)c1ccc(-n2nc(-c3ccccc3O)nc2-c2ccccc2O)cc1", "growth": "-14.1% (active)"}
{"smiles": "C#Cc1ccc(S(=O)(=O)Nc2cccc(-c3csc(NC(C)=O)n3)c2)cc1", "growth": "82.7%"}
{"smiles": "Cc1ccc2nc(COc3ccc(C(=O)NNC(=S)NCCc4ccccc4)cc3)[nH]c2c1", "growth": "105%"}
{"smiles": "COc1csc(/C=N/NC(=O)c2[nH]c3ccc(Br)cc3c2-c2ccccc2)c1", "growth": "6.96% (active)"}
{"smiles": "O=C(NO)c1ccc(CNc2nc(-c3ccccc3)c3ccccc3n2)cc1", "growth": "-11.3% (active)"}
{"smiles": "O=C(Nc1ccc(OCC(=O)c2ccccc2)cc1)Nc1ccc(Cl)c(C(F)(F)F)c1", "growth": "23.8%"}
{"smiles": "CC(=O)Nc1ccc(-n2cnc3cc(-c4ccc(NS(C)(=O)=O)cc4)ccc32)cc1", "growth": "63.1%"}
{"smiles": "Cc1ccc(-c2nc3ccc(C(=O)N=Nc4c(O)[nH]c5ccc(Cl)cc45)cc3[nH]2)cc1", "growth": "-47.2% (active)"}
{"smiles": "OCCNc1oc(-c2ccccc2)nc1[P+](c1ccccc1)(c1ccccc1)c1ccccc1", "growth": "-9.22% (active)"}
{"smiles": "CN(C)c1nc(NCCNS(=O)(=O)c2ccc(C(=O)/C=C/c3ccccc3)cc2)nc(Nc2ccc(F)cc2)n1", "growth": "-42.2% (active)"}
{"smiles": "COc1ccc(-c2cc(C(=O)N=Nc3c(O)[nH]c4ccc(Br)cc34)c3ccccc3n2)cc1", "growth": "8.75% (active)"}
{"smiles": "CN1CCN(c2ccc(Nc3nc(N4CCN(S(=O)(=O)c5ccc(Cl)cc5)CC4)c4sccc4n3)cc2)CC1", "growth": "-34.9% (active)"}
{"smiles": "O=C(CSc1ccc(-c2ccc(Cl)cc2)nn1)Nc1ccc(Cl)c(C(F)(F)F)c1", "growth": "69.3%"}
